Test results: PubChem BioAssay (Tox21)
Results filed as inconclusive are left out. Active and inactive are the calls of the source. Unless noted, calls follow the shape of the dose curve; as a rule, active = well fitted curve in the direction sought with a large enough effect in the repeat runs; inconclusive = weak or mixed curves; inactive = no such curve, though single readings can be large; an effect the other way counts as inactive or inconclusive.

Assays:
[1] = target: Peroxisome proliferator-activated receptor delta (Homo sapiens) (UniProt Q03181); experiment: qHTS assay to identify small molecule agonists of the peroxisome proliferator-activated receptor delta (PPARd) signaling pathway (AID 743212; calls by dose curve; also: % is scaled to controls: 0 for no effect and ±100 for the full control effect)
In short: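 Tox21 library screened in GeneBLAzer PPARd UAS-bla HEK293H cells. After compound treatment at 37 C, a FRET-based beta-lactamase substrate was applied for 2 h and fluorescence recorded.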

[2] = qHTS assay to identify small molecule antagonists of the peroxisome proliferator-activated receptor delta (PPARd) signaling pathway - cell viability counter screen (AID 743213); also: % is scaled to controls: 0 for no effect and ±100 for the full control effect; nearly all actives have a fitted effect of over 50% in size
In short: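 PPARd-bla HEK293H cells (3000/well) got compound plus 300 nM L165041 agonist for 17 h at 37 C. Viability in the same wells came from CellTiter-Glo luminescence after 30 min at room temperature.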

[3] = target: Peroxisome proliferator-activated receptor delta (Homo sapiens) (UniProt Q03181); experiment: qHTS assay to identify small molecule antagonists of the peroxisome proliferator-activated receptor delta (PPARd) signaling pathway (AID 743215; active = well fitted inhibition curve with a large enough effect in the signal ratio in the repeat runs, not every such curve was filed as active; the % refers to the signal ratio;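 also: cells stimulated with agonist L165041 at 300 nM final during compound exposure; series mostly up to about 62 µM; % is scaled to controls: 0 for no effect and ±100 for the full control effect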)
In short: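 Agonist L165041 (300 nM final) added with compound to PPARd-bla HEK293H UAS-bla reporter cells; 17 h incubation at 37 C. Read-out: LiveBLAzer FRET substrate, 2 h at room temperature, fluorescence intensity.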

[4] = target: Bile acid receptor (Homo sapiens) (UniProt Q96RI1); experiment: qHTS assay to identify small molecule antagonists of the farnesoid-X-receptor (FXR) signaling pathway (AID 743217; active = well fitted inhibition curve with a large enough effect in the signal ratio in the repeat runs, not every such curve was filed as active; the % refers to the signal ratio; also: % is scaled to controls: 0 for no effect and ±100 for the full control effect)
In short: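 Antagonist mode: chenodeoxycholic acid at 50 uM final stimulates a UAS-driven beta-lactamase reporter in HEK 293T FXR-bla cells during 16 h, 37C compound exposure. Read-out is FRET substrate fluorescence after 2 h at room temperature.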

[5] = qHTS assay to identify small molecule agonists of the farnesoid-X-receptor (FXR) signaling pathway - cell viability counter screen (AID 743218); also: % is scaled to controls: 0 for no effect and ±100 for the full control effect; nearly all actives have a fitted effect of over 45% in size
In short: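 Viability counter screen in the same wells: CellTiter-Glo luminescence, 30 min room-temperature incubation, measured after the beta-lactamase read. Cells were GeneBLAzer FXR-UAS-bla HEK 293T, compound-treated 16 h at 37C.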

[6] = target: Bile acid receptor (Homo sapiens) (UniProt Q96RI1); experiment: qHTS assay to identify small molecule agonists of the farnesoid-X-receptor (FXR) signaling pathway (AID 743220; active = well fitted activation curve with a large enough effect in the signal ratio in the repeat runs, not every such curve was filed as active; the % refers to the signal ratio; also: % is scaled to controls: 0 for no effect and ±100 for the full control effect)
In short: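 FXR-UAS-bla HEK 293T cells carrying a UAS-driven beta-lactamase reporter were plated for 5 h at 37C/5% CO2, then exposed to DMSO-dissolved Tox21 10K compounds for 16 h at 37C. A LiveBLAzer B/G FRET substrate was loaded for 2 h at room temperature before fluorescence reading.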

[7] = qHTS assay to identify small molecule antagonists of the farnesoid-X-receptor (FXR) signaling pathway - cell viability counter screen (AID 743221; active = well fitted cell-killing curve with a large enough effect in the repeat runs, not every such curve was filed as active; also: % is scaled to controls: 0 for no effect and ±100 for the full control effect; nearly all actives have a fitted effect of over 50% in size)
In short: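 Quantitative HTS of the Tox21 10K library run in parallel with the beta-lactamase reporter read. HEK 293T cells carrying a UAS-driven bla reporter got compound and 50 uM CDCA (final) for 16 h; ATP-based luminescence followed.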

[8] = target: Vitamin D3 receptor (Homo sapiens) (UniProt P11473); experiment: qHTS assay to identify small molecule agonists of the vitamin D receptor (VDR) signaling pathway (AID 743222; calls by dose curve; also: % is scaled to controls: 0 for no effect and ±100 for the full control effect)
In short: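 Agonist mode, beta-lactamase reporter: fluorescence from LiveBLAzer B/G FRET substrate (2 h, room temperature) read after 16 h compound treatment at 37 C of VDR-bla cells, which were pre-incubated 4 h after seeding.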

[9] = target: Vitamin D3 receptor (Homo sapiens) (UniProt P11473); experiment: qHTS assay to identify small molecule antagonists of the vitamin D receptor (VDR) signaling pathway (AID 743223; active = well fitted inhibition curve with a large enough effect in the signal ratio in the repeat runs, not every such curve was filed as active; the % refers to the signal ratio; also: % is scaled to controls: 0 for no effect and ±100 for the full control effect)
In short: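 Fluorescence from LiveBLAzer B/G FRET substrate, read after 2 h at room temperature, reflects beta-lactamase reporter activity in VDR-bla cells treated 16 h at 37C with compounds and agonist 1alpha,25-dihydroxyvitamin D3 (3 nM final).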

[10] = qHTS assay to identify small molecule agonists of the vitamin D receptor (VDR) signaling pathway - cell viability counter screen (AID 743224); also: series mostly up to about 63 µM; % is scaled to controls: 0 for no effect and ±100 for the full control effect; nearly all actives have a fitted effect of over 50% in size
In short: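 Counter screen run in the same wells as the VDR-bla reporter assay: CellTiter-Glo luminescence, 30 min at room temperature, after 16 h compound treatment at 37C of cells pre-plated for 4 h.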

[11] = qHTS assay to identify small molecule agonists of the NFkB signaling pathway - cell viability counter screen (AID 1159515; calls by dose curve; also: series mostly up to about 61 µM; % is scaled to controls: 0 for no effect and ±100 for the full control effect; nearly all actives have a fitted effect of over 55% in size)
In short: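 Read by CellTiter-Glo luminescence (30 min, room temperature) in the wells also used for the beta-lactamase FRET read. ME-180 NFkB-bla cells at 2,000 per well were plated overnight, then exposed to compound for 5 hr at 37 C.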

[12] = qHTS assay to identify small molecule agonists of the endoplasmic reticulum stress response signaling pathway (AID 1159516; active = well fitted activation curve with a large enough effect in the signal ratio in the repeat runs, not every such curve was filed as active; the % refers to the signal ratio; also: % is scaled to controls: 0 for no effect and ±100 for the full control effect)
In short: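 Ratiometric FRET readout (405 nm excitation; 460 and 530 nm emission) of a beta-lactamase gene driven by the ER stress response element, after 2 hr substrate loading. HeLa ESRE-bla cells were seeded overnight and treated with compounds for only 5 hr at 37 C.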

[13] = qHTS assay to identify small molecule agonists of the endoplasmic reticulum stress response signaling pathway - cell viability counter screen (AID 1159517; calls by dose curve; also: series mostly up to about 61 µM; % is scaled to controls: 0 for no effect and ±100 for the full control effect; nearly all actives have a fitted effect of over 50% in size)
In short: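 In parallel with the ESRE reporter read, cytotoxicity was scored by CellTiter-Glo luminescence (30 min, room temperature) on HeLa ESRE-bla cells dosed for 5 hr.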

[14] = target: Nuclear receptor ROR-gamma (Homo sapiens) (UniProt P51449); experiment: qHTS assay to identify small molecule antagonists of the retinoid-related orphan receptor gamma (ROR-gamma) signaling pathway (AID 1159521)
In short: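 RORγ antagonism is scored from reduced reporter luminescence in Tet-on CHO cells. Induction used 1 uM final doxycycline hyclate for 16 h at 37 C, following a 2 h compound exposure.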

[15] = qHTS assay to identify small molecule agonists of the AP-1 signaling pathway - cell viability counter screen (AID 1159525; calls by dose curve; also: nearly all actives have a fitted effect of over 55% in size)
In short: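 Same-well cytotoxicity counter screen of the Tox21 10K library in ME-180 cells. The readout is ATP-dependent luminescence after 5 h compound treatment. Data are normalised to DMSO and tetra n-octyl ammonium bromide controls.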

[16] = qHTS assay to identify small molecule agonists of the AP-1 signaling pathway (AID 1159526; calls by dose curve; also: % is scaled to controls: 0 for no effect and ±100 for the full control effect)
[17] = target: Retinoic acid receptor RXR-alpha (Homo sapiens) (UniProt P19793); experiment: qHTS assay to identify small molecule agonists of the RXR signaling pathway (AID 1159527; calls by dose curve; also: % is scaled to controls: 0 for no effect and ±100 for the full control effect; nearly all actives have a fitted effect of over 35% in size)
In short: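 qHTS of the Tox21 10K library in GeneBLAzer RXR-alpha HEK 293T cells carrying a beta-lactamase reporter […]; 16 hr treatment, 9-cis retinoic acid as agonist control, FRET read-out.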

[18] = qHTS assay to identify small molecule agonists of the peroxisome proliferator-activated receptor delta (PPARd) signaling pathway - cell viability counter screen (AID 743211); also: % is scaled to controls: 0 for no effect and ±100 for the full control effect; nearly all actives have a fitted effect of over 55% in size
In short: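 Viability of GeneBLAzer PPARd UAS-bla HEK293H cells was assessed after 17 h compound incubation at 37C, using CellTiter-Glo reagent added after the reporter read and luminescence recorded 30 min later.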

[19] = qHTS assay to identify small molecule antagonists of the vitamin D receptor (VDR) signaling pathway - cell viability counter screen (AID 743225)
In short: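 Cells (VDR-UAS-bla HEK 293T) are plated, rested 4 h at 37C, dosed with compound and 3 nM final 1-alpha,25-dihydroxy vitamin D3, and incubated 16 h. Viability is taken from CellTiter-Glo luminescence in the reporter wells.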

[20] = qHTS assay to identify small molecule antagonists of the retinoid-related orphan receptor gamma (ROR-gamma) signaling pathway - cell viability counter screen (AID 1159520)
In short: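 Tet-on ROR gamma CHO cells were given compounds for 2 hr, then doxycycline hyclate at 1 uM final, and incubated 16 hr at 37 C. Viability was measured as ATP content by CellTiter-Glo luminescence.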

Sequence of Vitamin D3 receptor (Homo sapiens) (P11473 whole entry, looked up): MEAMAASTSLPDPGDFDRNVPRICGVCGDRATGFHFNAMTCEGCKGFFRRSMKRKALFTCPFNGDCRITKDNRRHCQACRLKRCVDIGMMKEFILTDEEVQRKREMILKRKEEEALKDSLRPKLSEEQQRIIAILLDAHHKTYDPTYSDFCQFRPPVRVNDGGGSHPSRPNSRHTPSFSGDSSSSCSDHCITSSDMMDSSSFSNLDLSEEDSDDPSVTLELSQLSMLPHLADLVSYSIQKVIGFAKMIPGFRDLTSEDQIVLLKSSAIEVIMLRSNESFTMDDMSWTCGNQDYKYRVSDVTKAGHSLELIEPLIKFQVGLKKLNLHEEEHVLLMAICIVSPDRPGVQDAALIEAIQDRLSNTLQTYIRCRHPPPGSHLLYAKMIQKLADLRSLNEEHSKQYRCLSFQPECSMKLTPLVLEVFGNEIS
Sequence of Bile acid receptor (Homo sapiens) (Q96RI1 whole entry, looked up): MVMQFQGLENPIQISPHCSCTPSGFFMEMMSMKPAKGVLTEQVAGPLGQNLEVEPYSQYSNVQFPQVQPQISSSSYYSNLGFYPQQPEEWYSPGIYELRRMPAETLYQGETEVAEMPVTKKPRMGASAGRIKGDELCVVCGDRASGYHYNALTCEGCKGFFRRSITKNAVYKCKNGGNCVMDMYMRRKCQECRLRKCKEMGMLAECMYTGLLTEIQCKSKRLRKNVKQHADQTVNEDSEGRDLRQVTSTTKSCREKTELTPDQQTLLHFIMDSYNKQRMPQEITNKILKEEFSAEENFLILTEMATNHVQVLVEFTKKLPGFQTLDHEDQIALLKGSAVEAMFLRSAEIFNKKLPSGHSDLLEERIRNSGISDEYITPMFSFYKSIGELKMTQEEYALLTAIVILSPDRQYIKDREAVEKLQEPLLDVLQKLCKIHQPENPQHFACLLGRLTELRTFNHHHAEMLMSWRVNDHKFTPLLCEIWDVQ
Sequence of Peroxisome proliferator-activated receptor delta (Homo sapiens) (Q03181 whole entry, looked up): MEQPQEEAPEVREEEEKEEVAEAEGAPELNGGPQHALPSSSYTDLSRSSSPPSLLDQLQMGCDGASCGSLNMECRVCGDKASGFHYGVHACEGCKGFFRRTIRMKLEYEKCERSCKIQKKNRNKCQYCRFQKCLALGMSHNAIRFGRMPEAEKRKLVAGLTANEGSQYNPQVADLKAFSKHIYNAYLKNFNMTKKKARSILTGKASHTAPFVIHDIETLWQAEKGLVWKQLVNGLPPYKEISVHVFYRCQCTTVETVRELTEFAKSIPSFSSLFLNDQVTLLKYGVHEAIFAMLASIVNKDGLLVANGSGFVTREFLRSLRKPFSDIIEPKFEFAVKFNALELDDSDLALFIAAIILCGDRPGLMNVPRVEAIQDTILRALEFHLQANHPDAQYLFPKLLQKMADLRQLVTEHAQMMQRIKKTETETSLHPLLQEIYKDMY
Sequence of Retinoic acid receptor RXR-alpha (Homo sapiens) (P19793 whole entry, looked up): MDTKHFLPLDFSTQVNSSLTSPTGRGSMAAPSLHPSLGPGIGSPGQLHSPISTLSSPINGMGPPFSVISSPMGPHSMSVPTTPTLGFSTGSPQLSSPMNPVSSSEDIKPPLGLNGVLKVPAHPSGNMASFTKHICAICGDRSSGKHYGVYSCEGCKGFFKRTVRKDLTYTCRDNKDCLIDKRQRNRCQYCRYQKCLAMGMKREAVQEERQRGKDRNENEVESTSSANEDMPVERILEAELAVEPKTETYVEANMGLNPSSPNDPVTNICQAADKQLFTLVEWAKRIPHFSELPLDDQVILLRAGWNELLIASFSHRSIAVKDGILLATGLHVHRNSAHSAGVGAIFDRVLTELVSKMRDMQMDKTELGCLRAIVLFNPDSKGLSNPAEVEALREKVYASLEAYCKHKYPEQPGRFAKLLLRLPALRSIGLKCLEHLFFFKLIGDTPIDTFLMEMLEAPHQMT

O=P(O)(O)C(O)(Cc1cccnc1)P(=O)(O)O
inactive: outcome [1] | outcome [2] | outcome [3] | outcome [4] | outcome [5] | outcome [6] | outcome [7] | outcome [8] | outcome [9] | outcome [10] | outcome [11] | Potency [12] | outcome [13] | outcome [14] | outcome [15] | Potency [16] | Potency [17]

C/C(Cl)=C/CCl
inactive: outcome [18] | outcome [1] | outcome [3] | outcome [4] | outcome [5] | outcome [6] | outcome [7] | outcome [10] | outcome [19] | outcome [11] | Potency [12] | outcome [20] | outcome [14] | outcome [15] | Potency [16] | Potency [17]

Cc1cc2c(cc1CC(=O)c1sccc1S(=O)(=O)Nc1onc(C)c1Cl)OCO2
inactive: outcome [18] | outcome [1] | outcome [5] | outcome [7] | outcome [9] | outcome [10] | outcome [19] | outcome [11] | Potency [12] | outcome [20] | outcome [14] | outcome [15] | Potency [16] | Potency [17]

NCC1CCC(C(=O)Oc2ccc(CCC(=O)O)cc2)CC1 (stereo not given)
inactive: outcome [18] | outcome [2] | outcome [3] | outcome [4] | outcome [5] | outcome [6] | outcome [7] | outcome [8] | outcome [9] | outcome [10] | outcome [19] | outcome [11] | Potency [12] | outcome [20] | outcome [14] | outcome [15] | Potency [16] | Potency [17]

CNCCc1ccccn1
inactive: outcome [2] | outcome [5] | outcome [7] | outcome [10] | outcome [19] | outcome [11] | Potency [12] | outcome [20] | outcome [14] | outcome [15] | Potency [16] | Potency [17]

CC1(C)CC(N)CC(C)(C)N1
inactive: outcome [18] | outcome [1] | outcome [2] | outcome [3] | outcome [4] | outcome [5] | outcome [6] | outcome [7] | outcome [8] | outcome [10] | outcome [19] | outcome [11] | Potency [12] | outcome [20] | outcome [14] | outcome [15] | Potency [16] | Potency [17]

CCCCCCCC(=O)N(C)C
inactive: outcome [1] | outcome [2] | outcome [3] | outcome [5] | outcome [7] | outcome [8] | outcome [9] | outcome [10] | outcome [11] | Potency [12] | outcome [20] | outcome [14] | outcome [15] | Potency [16] | Potency [17]

Cc1ccc(O)c(C(=O)c2ccccc2)c1
inactive: outcome [18] | outcome [1] | outcome [2] | outcome [3] | outcome [5] | outcome [7] | outcome [8] | outcome [10] | outcome [11] | Potency [12] | outcome [20] | outcome [14] | outcome [15] | Potency [16] | Potency [17]

CN1CCN(C(=O)C2CCCCC2)CC1
inactive: outcome [18] | outcome [1] | outcome [2] | outcome [3] | outcome [4] | outcome [5] | outcome [6] | outcome [7] | outcome [8] | outcome [9] | outcome [19] | outcome [11] | Potency [12] | outcome [20] | outcome [14] | outcome [15] | Potency [16] | Potency [17]

CCCCCCCCCCCCCCCCN(C)C
inactive: activity change, negative = cytotoxicity [18] 1.19% [at 5.95 µM] | viability change, negative = cytotoxic [2] 1.6% [at 6.26 µM] | ratio activity, negative = inhibition [3] -0.339% [at 6.26 µM] | activity change, negative = inhibition [4] -5.41% [at 5.95 µM] | viability change, negative = cytotoxic [5] 0.68% [at 5.95 µM] | activity change, negative = cytotoxicity [7] -0.818% [at 5.95 µM] | activity change, negative = cytotoxicity [10] 12.1% [at 5.95 µM] | viability change, negative = cytotoxic [19] -0.156% [at 6.95 µM] | activity, negative = cytotoxic [11] -0.303% [at 6.95 µM] | activation [12] 0.0292% [at 6.95 µM] | activity, negative = cytotoxicity [20] 7.06% [at 8.39 µM] | activity change, negative = inhibition [14] 0.397% [at 8.39 µM] | viability change, negative = cytotoxic [15] 0.637% [at 6.97 µM] | activation [16] -6.44% [at 6.97 µM] | activation [17] 8.03% [at 6.98 µM]

O=C(c1ccccc1)c1cccc(O)c1
inactive: outcome [18] | outcome [1] | outcome [2] | outcome [5] | outcome [7] | outcome [8] | outcome [9] | outcome [10] | outcome [11] | Potency [12] | outcome [20] | outcome [14] | outcome [15] | Potency [16] | Potency [17]

CCOC(=O)c1ccc(N(C)C)cc1
inactive: outcome [18] | outcome [1] | outcome [2] | outcome [3] | outcome [5] | outcome [7] | outcome [8] | outcome [9] | outcome [10] | outcome [19] | outcome [11] | Potency [12] | outcome [20] | outcome [14] | outcome [15] | Potency [16] | Potency [17]

O=C1CCCc2c(O)cccc21
inactive: outcome [2] | outcome [4] | outcome [5] | outcome [6] | outcome [7] | outcome [9] | outcome [10] | outcome [19] | outcome [11] | Potency [12] | outcome [20] | outcome [14] | outcome [15] | Potency [16] | Potency [17]

CC(C)OCCO
inactive: outcome [18] | outcome [5] | outcome [7] | outcome [8] | outcome [9] | outcome [19] | outcome [11] | Potency [12] | outcome [20] | outcome [14] | outcome [15] | Potency [16] | Potency [17]

CCCC(=O)OC
inactive: outcome [18] | outcome [2] | outcome [5] | outcome [7] | outcome [8] | outcome [9] | outcome [10] | outcome [19] | outcome [11] | Potency [12] | outcome [13] | outcome [14] | outcome [15] | Potency [16] | Potency [17]

CC(O)CCCCn1c(=O)c2c(ncn2C)n(C)c1=O (stereo not given)
inactive: outcome [18] | outcome [1] | outcome [2] | outcome [3] | outcome [5] | outcome [7] | outcome [8] | outcome [9] | outcome [10] | outcome [19] | outcome [11] | Potency [12] | outcome [20] | outcome [14] | outcome [15] | Potency [16] | Potency [17]

C[n+]1ccccc1/C=N/O
inactive: outcome [18] | outcome [1] | outcome [3] | outcome [5] | outcome [7] | outcome [8] | outcome [9] | outcome [10] | outcome [19] | outcome [11] | Potency [12] | outcome [14] | outcome [15] | Potency [16] | Potency [17]
